In PubChem BioAssay (NCATS):
Results filed as inconclusive are left out. Active and inactive are the calls of the source. The call rests on the fitted dose curve; in most records, active means well fitted activation curve with a large enough effect; inconclusive means small, poorly fitted or top-dose-only effect; inactive means no such curve, though single readings can be large or run the other way.

molecular target: Rap guanine nucleotide exchange factor 3 (Homo sapiens) (UniProt O95398); assay: Confirmatory qHTS for agonist of cAMP-regulated guanine nucleotide exchange factor 3 (EPAC1) (AID 1645881); settings: EPAC1 Rap1B BODIPY-GDP exchange fluorescence; series mostly up to 154 µM; activation: at the top concentration;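 further: EPAC1 catalysed release of BODIPY-GDP from Rap1B seen as fluorescence loss; 100% = effect of cAMP agonist control; nearly all actives have a fitted effect of over 75% in size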
Sequence (O95398 whole entry, looked up): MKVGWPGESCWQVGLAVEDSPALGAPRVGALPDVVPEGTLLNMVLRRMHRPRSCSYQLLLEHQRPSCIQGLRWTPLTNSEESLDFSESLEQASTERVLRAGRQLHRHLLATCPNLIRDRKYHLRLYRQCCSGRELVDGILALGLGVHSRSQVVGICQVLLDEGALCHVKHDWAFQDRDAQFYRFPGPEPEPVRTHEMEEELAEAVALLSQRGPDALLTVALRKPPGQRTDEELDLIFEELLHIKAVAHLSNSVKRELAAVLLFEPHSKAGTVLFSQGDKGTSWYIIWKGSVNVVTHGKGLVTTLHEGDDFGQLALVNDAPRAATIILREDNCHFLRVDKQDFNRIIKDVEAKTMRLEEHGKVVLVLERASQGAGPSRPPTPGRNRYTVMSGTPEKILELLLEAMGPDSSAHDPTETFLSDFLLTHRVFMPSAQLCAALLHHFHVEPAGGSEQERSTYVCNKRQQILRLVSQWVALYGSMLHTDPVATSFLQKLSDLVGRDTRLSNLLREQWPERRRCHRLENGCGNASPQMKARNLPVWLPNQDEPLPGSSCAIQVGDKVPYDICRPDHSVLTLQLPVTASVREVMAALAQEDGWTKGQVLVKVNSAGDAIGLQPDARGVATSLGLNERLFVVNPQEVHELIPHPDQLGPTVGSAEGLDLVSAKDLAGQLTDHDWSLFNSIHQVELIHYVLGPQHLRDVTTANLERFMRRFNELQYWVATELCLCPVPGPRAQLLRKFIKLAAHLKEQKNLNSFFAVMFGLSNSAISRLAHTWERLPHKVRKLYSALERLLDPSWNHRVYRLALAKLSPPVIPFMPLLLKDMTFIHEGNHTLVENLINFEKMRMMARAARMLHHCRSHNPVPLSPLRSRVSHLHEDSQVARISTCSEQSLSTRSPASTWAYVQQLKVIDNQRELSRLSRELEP

activation, inactive:
COc1cc(C2CC(=O)Oc3cc(C)c(Br)c(C)c32)cc(OC)c1OC (stereo not given) 14.8%, O=C(NCCc1ccccc1)c1ccc(Cn2c(SCc3cccc(F)c3)nc3cccnc32)cc1 10%, Nc1ccccc1C(=O)NNc1c2ccccc2nc2ccccc12 12.7%, COC(=O)c1ccc2c(=O)n(CCCCCC(=O)N3CCN(c4cc(C)ccc4C)CC3)c(=O)[nH]c2c1 -6.15%, O=C1CS(=O)(=O)N(Cc2cccc(F)c2)c2ccc(Br)cc21 12.9%, O=C1C=C(NS(=O)(=O)c2ccccc2)C(=O)c2ccccc21 -4.95%, O=C(CSc1ccc(-c2ccco2)nn1)c1cccc([N+](=O)[O-])c1 8.99%, O=C(NNC(=O)c1ccccc1F)c1cccc(-n2cccc2)c1 2.09%, CC(C)(C)NC(=O)COC(=O)c1c2c(nc3ccccc13)CCC2 -7.35%, COc1ccc2oc(=O)c(-c3nnc(NCc4ccco4)s3)cc2c1 -0.683%, COC(=O)C1(C)CC1(c1ccccc1)c1ccccc1 (stereo not given) 19%, O=C(COc1ccccc1-c1ccccc1)NCc1ccco1 11.5%, c1cc(-c2cc3nc(NC4CCCCC4)ccn3n2)ccc1OCCN1CCOCC1 17.8%, CCc1ccc2occ(CC(=O)Nc3ccc(C)c(C)c3)c2c1 0.343%, O=C(Nc1cc(Cl)cc(Cl)c1)c1ccc(F)c(S(=O)(=O)NC2CCCC2)c1 2.17%, O=C(/C=C/c1ccco1)Nc1cccc2cccnc12 22.1%, COc1cc(S(=O)(=O)NC2CCCCC2C)ccc1Cl (stereo not given) 13.7%, NC(=O)c1c(NC(=O)CSc2nnc(-c3ccco3)n2N)sc2c1CCCC2 0.194%, O=C(O)c1ccc(N2C(=O)CC(SC(=NCc3ccc4c(c3)OCO4)Nc3ccc(F)cc3)C2=O)cc1 (stereo not given) -19.5%, CC1=NN(c2ccc(C)c(C)c2)C(=O)C1C(c1cccc(O)c1)C1C(=O)N(c2ccc(C)c(C)c2)N=C1C (stereo not given) 2.47%, NC(=O)[C@H]1CC2(CC(c3cccc(NC(=O)[C@H]4CCC(=O)N4)c3)=NO2)CN1C(=O)c1ccccc1 (stereo not given in full) -1.88%, Cn1c(=O)c(C(=O)NNC(=O)c2ccccc2Br)c(O)c2ccccc21 0.24%, O=c1c2ccccc2nc(N/N=C/c2c(O)ccc3ccccc23)n1O -17.5%, CCCC1=C(C(=O)OCC)C(c2ccco2)C(C#N)=C(N)O1 (stereo not given) -1.56%, O=C(N/N=C/c1ccc(Sc2ccccn2)o1)c1cc2ccccc2cc1O 1.25%, CC(C)(C)Cc1c(-c2ccccc2)nc2ccc(Cl)cn12 9.57%, O=C(NCc1ccccc1)C(c1ccccc1)n1c(=O)c(-c2ccco2)nc2ccccc21 (stereo not given) 0.384%, CCN=C1S/C(=C\c2ccc(-c3cccc(C(=O)O)c3)o2)C(=O)N1CC -3.3%, O=C(/C=C/c1ccc(-c2ccccc2[N+](=O)[O-])o1)c1ccco1 11.1%, CCOc1ccc(S(=O)(=O)Nc2ccc(F)cc2)c(C)c1C 6.12%, O=C(CN1C(=O)/C(=C2/SC(=S)N(CCS(=O)(=O)O)C2=O)c2ccccc21)Nc1cccc(C(F)(F)F)c1 -9.75%, O=C(OCC1OC(n2ncc(=O)[nH]c2=O)C(OC(=O)c2ccccc2)C1OC(=O)c1ccccc1)c1ccccc1 (stereo not given) -5.44%, O=C(Nc1cccc(NC(=O)c2cccs2)c1)c1ccc(Br)o1 15.6%, COc1ccc(CC(=O)NCc2ccc3c(c2)CCN3C(=O)c2ccc(Cl)cc2)cc1OC -1.3%, CN(C)S(=O)(=O)c1cccc(COC(=O)Cc2c(F)cccc2Cl)c1 15.7%, Cc1cccc(NC(=O)CN2C(=O)S/C(=C\c3cccn3-c3cccc(C(=O)O)c3)C2=O)c1 15.7%, Cc1ccc(C(C)C)c(OCC(=O)NCC2(N3CCOCC3)CCCCC2)c1 13.4%, Cc1cccc(Nc2nnc(-c3ccc(N4CCOCC4)c([N+](=O)[O-])c3)c3ccccc23)c1 14%, CN(c1ccccc1)c1ccc(/C=C(/CCC(=O)O)c2nc3ccccc3s2)cc1[N+](=O)[O-] -1.41%, COc1ccc(OC)c(-n2c(SC)nnc2-c2c[nH]c3ccccc23)c1 8.16%
